Here are results for 40 compounds from PubChem BioAssay.

The structures appear in SMILES notation. Unmarked numbers belong to inactive results. No rule for the calls is given here.

What is called inhibition is how much of the control response was suppressed.

The target in the test is Pantothenate synthetase (Mycobacterium tuberculosis (strain ATCC 25618 / H37Rv)) (UniProt P9WIL5). The test can be described thus: Recombinant Mtb pantothenate synthetase (PanC) inhibitors, coupled enzyme, confirmatory (AID 375).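 Also: 0% = full reaction with vehicle and 100% = no enzyme background.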 As to conditions: coupled enzyme assay; at 10 µM, active compounds read high.
Pantothenate synthetase (Mycobacterium tuberculosis (strain ATCC 25618 / H37Rv)), sequence (P9WIL5 whole entry, looked up): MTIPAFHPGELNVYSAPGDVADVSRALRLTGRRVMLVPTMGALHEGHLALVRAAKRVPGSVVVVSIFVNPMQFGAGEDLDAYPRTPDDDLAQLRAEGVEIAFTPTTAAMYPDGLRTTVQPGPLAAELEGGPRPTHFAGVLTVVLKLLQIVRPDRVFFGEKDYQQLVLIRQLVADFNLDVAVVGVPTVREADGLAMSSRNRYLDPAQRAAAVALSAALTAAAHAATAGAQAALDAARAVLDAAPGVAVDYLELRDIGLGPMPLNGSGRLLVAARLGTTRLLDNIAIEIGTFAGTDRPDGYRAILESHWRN
Regarding `CNC(=O)c1c(O)c2cccc3c2n(c1=O)CC3`, the inhibition is 1%.

As for `COc1cc(-c2nc(S(=O)(=O)c3ccc(C)cc3)c(N(C)C)o2)cc(OC)c1OC`, the inhibition was 3%.

As for `Cc1ccccc1C(=O)NC1CCN(Cc2nnnn2CCc2ccccc2)CC1`, the inhibition was 14%.

For `OCCNc1ncnc2c1c(-c1ccccc1)c(-c1ccccc1)n2Cc1ccco1`, the inhibition was 1%.

On to `CCOC(=O)c1cnn(-c2sc(C(=O)OCC)c(C)c2C(=O)OCC)c1N`, for which the inhibition is 0%.

Turning to `Cn1c(=O)c2c(nc(NCCc3ccccc3)n2CC(=O)NCCc2ccccc2)n(C)c1=O`, the inhibition was 0%.

In the case of `Cc1cc(C)n(Cc2nc3ccccc3n2C)n1`, the inhibition is 0%.

For `CCCCCCC(C)n1[nH]c(=O)c2c(C)cc(=O)[nH]c21` (stereo not given), the inhibition was 5%.

As to `Cn1c(Cc2ccccc2)nnc1SCC(=O)N1CCOCC1`, the inhibition was 0%.

`CC(C)(Oc1ccc(CCNC(=O)c2ccc(Cl)cc2)cc1)C(=O)O`: the inhibition was 0%.

On to `CCC1CCCCN1CCCNC(=O)c1ccc(CS(=O)(=O)Cc2ccccc2F)o1` (stereo not given), for which the inhibition was 4%.

`CCOC(=O)CSC1=C(C#N)C(=O)NC(c2ccc(OC)c(OC)c2)S1` (stereo not given): the inhibition is 16%.

`CC(NC(=O)Nc1ccccc1)C(c1cccs1)N1CCOCC1` (stereo not given): the inhibition was 0%.

Take `c1ccc2c(CC3=NCCN3)cccc2c1`: the inhibition was 0%.

For the compound `N=c1c[n+](N2CCOCC2)[n-]o1`, the inhibition is 0%.

For the compound `O=C(NCCN1CCCCC1)c1ccc(=O)oc1`, the inhibition is 7%.

On to `COc1ccc(-n2c(SCCC(=O)O)nnc2-c2ccncc2)cc1`, for which the inhibition was 5%.

`COc1ccc(C2C(C(=O)c3sc(C)nc3C)=C(O)C(=O)N2CCN(C)C)cc1OC` (stereo not given): the inhibition was 0%.

Take `COc1ccc(CCN(Cc2cc3cccc(C)c3[nH]c2=O)C(=O)N2CCCC2)cc1OC`: the inhibition is 0%.

As to `CCOC(=O)C1CCN(C(=O)COc2ccc(S(=O)(=O)NC(C)C)cc2Cl)CC1`, the inhibition is 0%.

On to `CNC(=O)c1ccccc1NC(=O)c1c(O)c2c([nH]c1=O)CCCC2`, for which the inhibition was 7%.

For the compound `COc1ccc(/C(O)=C2/C(=O)C(=O)N(CCCN(C)C)C2c2ccco2)cc1Cl` (stereo not given), the inhibition was 0%.

As for `CCC(CC)C(=O)NCCc1cc2ccc(C)cc2[nH]c1=O`, the inhibition was 0%.

Regarding `CCOC(=O)c1c(NC(=O)CSc2nnc(-c3cccnc3)o2)sc(C)c1C`, the inhibition is 4%.

Regarding `O=C(Nc1ccccc1-c1ccccc1)NC1CCN(CC(=O)N2CCOCC2)CC1`, the inhibition is 0%.

`CC1CCCCC1NC(=O)c1nn(C)c(=O)c2ccccc12` (stereo not given): the inhibition is 0%.

Take `CCOc1cccc2cc(C(=O)N3CCN(C/C=C/c4ccccc4)CC3)c(=O)oc12`: the inhibition was 0%.

With `CCSc1ncc(C#N)c(=O)[nH]1`, the inhibition is 0%.

For `Cc1ccc(C(=O)Nc2ccc3c(c2)OCO3)cc1S(=O)(=O)N1CCCC1`, the inhibition is 0%.

Turning to `O=C1C(Cl)=C(N2CCOCC2)C(=O)N1CCc1ccccc1`, the inhibition is 4%.

Consider `O=C(c1c(F)cccc1F)N(Cc1ccccn1)C1CCCC1`, for which the inhibition is 1%.

With `CN(C)S(=O)(=O)c1ccc(/C(O)=C2/C(=O)C(=O)N(CCN3CCCCC3)C2c2cccnc2)cc1` (stereo not given), the inhibition is 0%.

As for `COc1ccc2c(c1)[nH]c1c(=O)n(CCN(C)C)cnc12`, the inhibition was 0%.

Turning to `CCOC(=O)N1CCC(Nc2ncnc3c2cnn3-c2ccc(C)cc2C)CC1`, the inhibition is 3%.

Consider `O=C(NCc1ccccc1)C1CCCN(S(=O)(=O)c2cccnc2)C1` (stereo not given), for which the inhibition was 0%.

Consider `Nc1c(C2=NCCO2)nnn1Cc1ccccc1`, for which the inhibition was 0%.

`COc1ccccc1NC(=O)CC(NCc1ccccc1)C(=O)O` (stereo not given): the inhibition was 5%.

On to `Cc1cc(Cl)ccc1NC(=O)CSc1nnc(Cc2cccs2)n1Cc1ccco1`, for which the inhibition was 0%.

For `CCSc1nnc(NC(=O)CSc2nnc(Cc3cccn3C)n2-c2ccc(C)cc2)s1`, the inhibition is 5%.

Take `COc1ccc(NC(=O)Nc2ccc(C)cc2OC(F)F)cc1OC`: the inhibition is 3%.
